Source: PubChem BioAssay

molecular target: Torsin-1A (Homo sapiens) (UniProt O14656); experiment: torsin A binders from cell lysate, primary screen, small-molecule microarray, wild-type, 635/667 nm (AID 1149); conditions: COS7 hTOR1A-WT lysate, 635 nm fluorescence, higher = more signal
Sequence (O14656 whole entry, looked up): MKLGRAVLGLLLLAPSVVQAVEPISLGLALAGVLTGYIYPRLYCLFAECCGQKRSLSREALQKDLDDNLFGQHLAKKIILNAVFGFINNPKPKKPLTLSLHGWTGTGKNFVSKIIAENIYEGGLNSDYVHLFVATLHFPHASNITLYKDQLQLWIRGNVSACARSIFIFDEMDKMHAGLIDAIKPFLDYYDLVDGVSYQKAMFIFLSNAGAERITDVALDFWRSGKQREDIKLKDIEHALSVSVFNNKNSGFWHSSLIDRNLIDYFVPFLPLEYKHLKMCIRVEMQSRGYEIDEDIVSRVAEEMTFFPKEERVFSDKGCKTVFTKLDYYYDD

Compound | composite z-score
CCOC(=O)C[C@H]1[C@H](OC(=O)Cc2ccc3c(c2)OCO3)[C@@H](NC(=O)CC(C)C)c2cc(OCCCO)ccc2N1C(=O)c1ccc2ccccc2n1 | 0.384
O=C1O[C@H](c2ccccc2)[C@H](c2ccccc2)N2[C@H]1[C@@H](C(=O)N1CCN(c3ncccn3)CC1)[C@]1(C(=O)Nc3ccc(C#CC4(O)CCCCCC4)cc31)[C@H]2c1ccc(O)cc1 | 0.574
COC(=O)C[C@H]1O[C@]2(C(=O)N(C)c3ccccc32)[C@@H](C)[C@@H]1[Si](C)(C)c1ccccc1 | 0.262

molecular target: Torsin-1A (Homo sapiens) (UniProt O14656); experiment: small-molecule binders of mutant TOR1A in lysate, primary screen, cell lysate, small-molecule microarray, COS7 lysate, 635/667 nm fluorescence (AID 1150); conditions: COS7 hTOR1A mutant lysate, 635 nm fluorescence, higher = more signal;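 further: score pools 667 nm emission and signal to noise measuring lysate protein binding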

Compound | composite z-score
CCCC[C@@H](O)C1=C(C)Cn2c(=O)n(-c3ccccc3)c(=O)n2[C@H]1CO | 0.141
CCOC(=O)C[C@H]1[C@H](OC(=O)c2cc3ccccc3oc2=O)[C@@H](NC(=O)Cc2ccc(OC)cc2)c2cc(OCCCO)ccc2N1C(=O)Cc1ccc(OC)cc1 | 0.839
COC(=O)C1=CC(CCCO)=CC(c2ccc(CN3CCCC3)cc2)N(C)C=C1C(=O)OC (centres undefined) | -0.418
CCOC(=O)C[C@H]1[C@H](OC(=O)c2ccc(-c3ccccc3)cc2)[C@@H](NC(=O)c2ccc(-c3ccccc3)cc2)c2cc(OCCCO)ccc2N1C(=O)c1ccccc1 | 0.987
COc1ccc(C(=O)Nc2cccc(CN3C(=O)[C@]4(O[C@H](CC(=O)N(CCO)Cc5ccccc5)[C@@H]([Si](C)(C)c5ccc(OC)cc5)[C@@H]4C)c4ccccc43)c2)cc1 | 0.395
O=C(N1CCOCC1)[C@]1(CCS(=O)(=O)c2ccccc2)N=C(c2ccc(OCCCO)cc2)O[C@@H]1c1ccccc1 | 0.77
CC(C)c1ccc(NN2C(C(O)c3ccccc3)C=CC3C(=O)N(c4ccccc4)C(=O)C32)cc1 (centres undefined) | 0.514
COc1ccc([Si](C)(C)[C@H]2[C@H](CC(=O)N3CCC[C@H]3CO)O[C@@]3(C(=O)N(C)c4c(Br)cc(C)cc43)[C@@H]2C)cc1 | 1.5
COCCCNC(=O)[C@]1(Cc2ccccc2N=[N+]=[N-])N=C(c2ccc(OCCCO)cc2)O[C@@H]1c1ccccc1 | 1.09
[N-]=[N+]=NCc1ccccc1[C@H]1OC(c2ccc(OCCCO)cc2)=N[C@@]1(Cc1ccccc1N=[N+]=[N-])C(N)=O | 0.949
C=CC[C@]1(C(=O)NCC(O)CO)N=C(c2ccc(OCCCO)cc2)O[C@H]1c1ccccc1CN=[N+]=[N-] (some centres undefined) | 2.58
C[C@]1(C(=O)NC2CC2)c2ccccc2C(=O)N(Cc2cc(F)cc(C(F)(F)F)c2)[C@H]1c1ccc(CO)cc1 | 0.416
CC(C)N1CC=CC23O[C@@H]4/C=C\CCCOC(=O)C4[C@H]2C(=O)N(C(C)CO)[C@@H]3C1=O (some centres undefined) | -0.913
CCOC(=O)C[C@H]1[C@H](OC(=O)c2ccccc2-c2ccccc2)[C@@H](NC(=O)CC(C)C)c2cc(OCCCO)ccc2N1C(=O)c1ccccc1 | -0.161
CN(C)CCCCNC(=O)[C@H]1C[C@H]2C(=O)N[C@@H](CCCCN(C)C)C(=O)N2[C@H]1c1ccc(O)cc1 | 0.282
CC(CO)N1C(=O)[C@@H]2[C@H]3C(=O)OCC=C[C@H]3OC23C=CCN(c2ccc4ccccc4c2)C(=O)[C@@H]13 (some centres undefined) | -1.05
CC(C)N1C(=O)[C@@]2(Cc3ccccc31)c1ccccc1C(=O)N(Cc1ccccc1)[C@H]2c1ccc(CO)cc1 | -0.182
CCOC(=O)C1=CC[C@@H](c2ccccc2)N(S(=O)(=O)c2ccc(C)cc2)[C@@H]1C#N | 0.291

Compound | composite z-score
COc1ccc([Si](C)(C)[C@@H]2[C@@H](CC(=O)N(CCO)Cc3ccccc3)O[C@]3(C(=O)N(Cc4cccc(I)c4)c4ccccc43)[C@H]2C)cc1 | 0.443
CO[C@H]1O[C@H](CO)[C@@H](OC(=O)CCc2ccccc2)[C@@H]2OC(=O)[C@@H](Cc3ccc4ccccc4c3)C/C=C/C[C@H](Cc3ccc4ccccc4c3)C(=O)O[C@@H]12 | 1.06
O=C1O[C@H](c2ccccc2)[C@H](c2ccccc2)N2[C@H]1[C@@H](C(=O)O)[C@]1(C(=O)Nc3ccccc31)[C@H]2c1ccc(OCCO)cc1 | -0.283
O=C1c2ccccc2[C@@]2(Cc3ccccc3N(CC(F)(F)F)C2=O)[C@H](c2ccc(CO)cc2)N1Cc1ccccc1 | -0.175
COCCCNC(=O)[C@@]1(Cc2ccccc2I)c2ccccc2C(=O)N(C2CCCCC2)[C@H]1c1ccc(CO)cc1 | 0.646
COCCOC(=O)N1C(=O)[C@@]2(c3cc(C#CC4(O)CCCCCC4)ccc31)[C@H](C(N)=O)[C@H]1C(=O)O[C@H](c3ccccc3)[C@H](c3ccccc3)N1[C@@H]2c1ccc(OCCO)cc1 | 0.637
CCCNC(=O)[C@@]1(Sc2ccc(C)cc2)CC(=O)N(Cc2cc(C(F)(F)F)cc(C(F)(F)F)c2)[C@@H]1c1ccc(CO)cc1 | -0.155
C=C(CCCC)/C(=C/C[C@@H](OC(C)=O)c1cccc(OCCO)c1)c1cc(C(=O)OC)ccc1OC | -0.558
Cc1cccc([C@H]2C[C@H]3C(Br)=C[C@@]2(CO)C(=O)[C@]32CO2)c1 | -1.08
CCCCN1CC=CC23O[C@@H]4/C=C\CCCOC(=O)C4[C@H]2C(=O)N(CCCCCCO)[C@@H]3C1=O (some centres undefined) | -1.49
C=CCNC(=O)[C@@H]1[C@H]2C(=O)O[C@H](c3ccccc3)[C@H](c3ccccc3)N2[C@H](c2ccc(OCCO)cc2)[C@@]12C(=O)N(C(=O)OCCOC)c1ccccc12 | 0.281
COc1ccc(C(=O)Nc2ccc(CN3C(=O)[C@]4(O[C@H](CC(=O)N(CCO)Cc5ccccc5)[C@@H]([Si](C)(C)c5ccc(OC)cc5)[C@@H]4C)c4ccccc43)cc2)cc1 | -0.0595
COC(=O)Cn1c(C(=O)N(C)C)cc2c1C[C@H]1CN(C(=O)c3ccccc3)[C@@](Cc3ccccc3)(C(=O)OC)[C@@H]21 | 0.541
CO[C@H]1O[C@H](CO)[C@@H](OC(=O)Nc2cccc(F)c2)[C@H](OC(=O)Nc2ccc3c(c2)OCO3)[C@@H]1OC(=O)Nc1ccc2c(c1)OCO2 | 1.21
COC(=O)[C@@]1(Cc2ccc(F)cc2)[C@H]2c3cc(C(=O)N(C)C)n(Cc4cccc5ccccc45)c3C[C@H]2CN1C(=O)c1ccccc1 | 1.49
CCOC(=O)C[C@H]1[C@H](OC(=O)Cc2ccc3c(c2)OCO3)[C@@H](NC(=O)CC(C)C)c2cc(OCCCO)ccc2N1C(=O)c1ccc2ccccc2n1 | -0.147
O=C1O[C@H](c2ccccc2)[C@H](c2ccccc2)N2[C@H]1[C@@H](C(=O)N1CCN(c3ncccn3)CC1)[C@]1(C(=O)Nc3ccc(C#CC4(O)CCCCCC4)cc31)[C@H]2c1ccc(O)cc1 | 0.0774
COC(=O)C[C@H]1O[C@]2(C(=O)N(C)c3ccccc32)[C@@H](C)[C@@H]1[Si](C)(C)c1ccccc1 | 0.395
